{"source": "PubChem BioAssay AID489028", "about": "(Sanford-Burnham Center for Chemical Genomics, 2010)", "note": "The campaign covered roughly 10,000 compounds. About 5,600 (56%) were called active. The set was probably picked from earlier hits. The list is a sample of the results. Unmarked numbers belong to inactive results. No stated cut-off is given here; in the data, active means inhibition above about 40%; inactive means the rest.", "data": [{"biological_target": "Protein Mdm4 (Homo sapiens) + E3 ubiquitin-protein ligase Mdm2 (Homo sapiens) (UniProt O15151+Q00987)", "sequence (O15151 whole entry, looked up)": "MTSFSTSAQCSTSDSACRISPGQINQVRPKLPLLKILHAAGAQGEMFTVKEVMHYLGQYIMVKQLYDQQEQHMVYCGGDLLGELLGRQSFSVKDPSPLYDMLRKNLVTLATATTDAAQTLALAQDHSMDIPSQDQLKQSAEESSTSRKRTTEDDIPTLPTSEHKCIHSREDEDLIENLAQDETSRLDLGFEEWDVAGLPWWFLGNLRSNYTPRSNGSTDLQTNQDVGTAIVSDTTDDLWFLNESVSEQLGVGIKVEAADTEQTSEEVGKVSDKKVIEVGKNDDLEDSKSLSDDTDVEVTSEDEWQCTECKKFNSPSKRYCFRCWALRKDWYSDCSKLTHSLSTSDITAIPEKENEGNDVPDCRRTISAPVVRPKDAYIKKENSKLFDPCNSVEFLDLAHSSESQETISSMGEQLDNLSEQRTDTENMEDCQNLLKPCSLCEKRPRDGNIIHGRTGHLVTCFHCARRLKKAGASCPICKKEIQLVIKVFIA", "sequence (Q00987 whole entry, looked up)": "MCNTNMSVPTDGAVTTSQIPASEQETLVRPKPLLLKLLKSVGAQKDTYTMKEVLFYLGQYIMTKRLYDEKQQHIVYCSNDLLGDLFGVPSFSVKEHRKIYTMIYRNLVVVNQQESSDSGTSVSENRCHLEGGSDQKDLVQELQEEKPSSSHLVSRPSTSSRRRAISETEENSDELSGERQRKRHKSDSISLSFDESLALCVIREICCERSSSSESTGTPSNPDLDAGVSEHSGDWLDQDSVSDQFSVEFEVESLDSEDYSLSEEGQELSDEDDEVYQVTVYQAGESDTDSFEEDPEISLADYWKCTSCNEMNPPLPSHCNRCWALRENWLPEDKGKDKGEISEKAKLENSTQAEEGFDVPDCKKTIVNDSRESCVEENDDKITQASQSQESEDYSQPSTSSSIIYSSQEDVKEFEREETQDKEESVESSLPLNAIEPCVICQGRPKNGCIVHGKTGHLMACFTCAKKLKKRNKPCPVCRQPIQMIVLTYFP", "experiment": "inhibition of human Mdm2/MdmX pairing – luminescence, single concentration, confirmation (AID 489028)", "settings": "Mdm2-MdmX binding, luminescent assay; at 8 µM; active compounds read high", "values": [{"smiles": "CC(=O)c1ccc(S(=O)(=O)N2CCN(C(=O)/C=C/c3ccc4ccccc4n3)CC2)cc1", "inhibition": "71.5% (active)"}, {"smiles": "O=C(NCC1CCCO1)c1cc2c([nH]c3ccccc32)c(-c2ccc(F)cc2)n1", "note": "(stereo unspecified)", "inhibition": "61.5% (active)"}, {"smiles": "CCCCn1ccnc1C(=O)c1cccc(S(=O)(=O)N2c3ccccc3CC2C)c1", "note": "(stereo unspecified)", "inhibition": "9.35%"}, {"smiles": "CCN1CCN(c2nc(Nc3cc(OC)ccc3OC)nc(Nc3cc(OC)ccc3OC)n2)CC1", "inhibition": "12.1%"}, {"smiles": "COc1ccc(C2C(C#N)=C(N)Oc3cc(N)ccc32)cc1OC", "note": "(stereo unspecified)", "inhibition": "9.6%"}, {"smiles": "Cc1cccc(-n2c(C)cc(/C=N\\NC(=O)c3cccs3)c2C)c1", "inhibition": "40.1% (active)"}, {"smiles": "Cc1cc(=O)oc2cc(OCC3CC(c4ccccc4Cl)=NO3)ccc12", "note": "(stereo unspecified)", "inhibition": "47.2% (active)"}, {"smiles": "COc1ccccc1C1C2=C(COC2=O)Nc2cc3c(cc21)OCO3", "note": "(stereo unspecified)", "inhibition": "62.8% (active)"}, {"smiles": "CC(=O)Oc1c(C(=O)c2nnc(C)o2)c(=O)n(Cc2ccccc2)c2ccccc12", "inhibition": "55% (active)"}, {"smiles": "O=C(CCCN1C(=O)/C(=C\\c2ccccc2)SC1=S)Nc1ccccc1O", "inhibition": "69.7% (active)"}, {"smiles": "FC(F)(F)c1nnc2c3ccccc3c(Cl)nn12", "inhibition": "47% (active)"}, {"smiles": "CCCCN1C(=O)/C(=C/C=C2/C=Cc3ccccc3N2CC)SC1=S", "inhibition": "22.4%"}, {"smiles": "COc1ccc(CN2CN(C(C)C)CSC2=S)cc1", "inhibition": "-10.1%"}, {"smiles": "C=C(C)COc1ccc(-c2n[nH]c(C)c2-c2ccccc2)c(O)c1", "inhibition": "2.2%"}, {"smiles": "CCOc1cc2[nH]c(=S)n(Cc3ccc(C(=O)N4CCN(C)CC4)cc3)c(=O)c2cc1OCC", "inhibition": "-2.8%"}, {"smiles": "Cc1ccc(-c2csc(NC3OC(=O)c4ccccc43)n2)cc1", "note": "(stereo unspecified)", "inhibition": "76% (active)"}, {"smiles": "CCNS(=O)(=O)c1ccc(NC(=O)Nc2cccc(C(F)(F)F)c2)cc1", "inhibition": "42.4% (active)"}, {"smiles": "COc1cc(OC)c(OC)cc1/C=N/Nc1ncnc2c1[nH]c1ccc(C)cc12", "inhibition": "27%"}, {"smiles": "O=C(Nc1ccncc1)c1c(F)cccc1F", "inhibition": "61.9% (active)"}, {"smiles": "CC[C@]1(C(=O)OC)[C@H]2C(=O)N(Cc3ccccc3)C(=O)[C@H]2[C@H]2CN=C(SCc3ccccc3)N21", "inhibition": "70% (active)"}, {"smiles": "CC1CN(C(=O)CCC(=O)NCCCN2CCC(Cc3ccccc3)CC2)c2cc(Cl)ccc2O1", "note": "(stereo unspecified)", "inhibition": "56.8% (active)"}, {"smiles": "CCOC(=O)/C=C/C(=O)OCC(=O)NC(c1ccccc1)c1ccccc1", "inhibition": "74.5% (active)"}, {"smiles": "Cc1ccnc(NC(=O)C2CCN(S(=O)(=O)c3c(C)c(C)cc(C)c3C)CC2)c1", "inhibition": "69.8% (active)"}, {"smiles": "CN(NC(=O)c1ccccc1)c1nc2ccccc2nc1C(F)(F)F", "inhibition": "51.9% (active)"}, {"smiles": "CCOC(=O)CC1C(=O)NCCN1c1nc2c(C)cccn2c(=O)c1/C=C1\\SC(=S)N(C(C)CC)C1=O", "note": "(stereo unspecified)", "inhibition": "61.7% (active)"}, {"smiles": "COc1ccccc1N1CCN(c2ncnc3sc(C)c(-c4ccccc4)c23)CC1", "inhibition": "25.6%"}, {"smiles": "Cc1cccc(CN2CCC(CNC(=O)Nc3ccc(F)c(Cl)c3)CC2)c1", "inhibition": "36%"}, {"smiles": "Cc1ccc(-c2nn(C(C)(C)C)c3ncnc(N)c23)cc1", "inhibition": "67% (active)"}, {"smiles": "COc1ccc(C2CC(c3cccs3)=NN2c2nc(C)c(C(C)=O)s2)cc1OC", "note": "(stereo unspecified)", "inhibition": "25.1%"}, {"smiles": "CN(NC(=O)c1ccccc1F)c1nc(C(F)(F)F)nc2ccccc12", "inhibition": "57% (active)"}, {"smiles": "Cc1ccc(N(Cc2cc(=O)[nH]c3ccccc23)C(=O)CCl)cc1", "inhibition": "74.9% (active)"}, {"smiles": "COc1ccc(OC)c(NC(=O)c2sc3nc(C)cc(C)c3c2N)c1", "inhibition": "15.5%"}, {"smiles": "Nc1nonc1-n1nnc(C(=O)N/N=C/c2ccccc2O)c1CN1CCCC1", "inhibition": "33.8%"}, {"smiles": "COc1ccc(C(=O)/C=C/c2cccnc2)c(OC)c1", "inhibition": "-4.6%"}, {"smiles": "COc1ccc(CS(=O)/C(Cl)=C(/Cl)C(=O)Nc2ccc(OC)nc2)cc1", "note": "(stereo unspecified)", "inhibition": "100% (active)"}, {"smiles": "COc1ccc(C(C[N+](=O)[O-])n2nc(C)cc2C)cc1", "note": "(stereo unspecified)", "inhibition": "9.85%"}, {"smiles": "Cc1ccccc1NC(=O)CSc1nc2ccc(Nc3nc(N4CCOCC4)nc(N4CCOCC4)n3)cc2s1", "inhibition": "35.7%"}, {"smiles": "O=C(N/N=C\\c1cc2c(cc1Cl)OCO2)c1ccc(Br)s1", "inhibition": "57.1% (active)"}, {"smiles": "Cc1noc(C)c1-c1ccc2ncnc(NC(C)c3ccco3)c2c1", "note": "(stereo unspecified)", "inhibition": "46.5% (active)"}, {"smiles": "CSc1nc(-c2ccccc2)nc(C(Cl)Cl)n1", "inhibition": "98.6% (active)"}, {"smiles": "CCc1nn(-c2cc(Oc3cccc4ccccc34)nc(-c3ccccc3)n2)c(N)c1C#N", "inhibition": "13.9%"}, {"smiles": "COc1ccc(C(=O)/C=C/Nc2ccccn2)cc1", "inhibition": "25.4%"}, {"smiles": "COc1ccc(C(CCN(Cc2ccc(OC)c(OC)c2)C(=O)CCl)c2ccccc2)cc1", "note": "(stereo unspecified)", "inhibition": "73.3% (active)"}, {"smiles": "Cn1cc(/C=C/c2nc3ccccc3c(=O)n2-c2cccc([N+](=O)[O-])c2)c2ccccc21", "inhibition": "40.4% (active)"}, {"smiles": "CCOc1cc(-c2cc(-c3ccc(NC(C)=O)cc3)nc(N)c2C#N)ccc1O", "inhibition": "31.6%"}, {"smiles": "CN(c1ccc2nc3ccccc3c(=O)n2n1)C1CCCCC1", "inhibition": "89.9% (active)"}, {"smiles": "CCN1C(=O)c2cccc3c(S(=O)(=O)Nc4ccccc4O)ccc1c23", "inhibition": "39%"}, {"smiles": "CC1=C(C)CC(C(=O)NNC(=O)c2ccccc2O)C(C(=O)O)C1", "note": "(stereo unspecified)", "inhibition": "38.8%"}, {"smiles": "COc1ccc(C(=O)NC(=S)NNC(=O)CCc2ccccc2)cc1", "inhibition": "4.55%"}, {"smiles": "C=CC[C@H](CC(=O)N(CCO)Cc1ccccc1)C(=O)N[C@@H](COC(=O)[C@@H](CC=C)Cc1ccc(F)cc1)Cc1ccccc1", "inhibition": "1.35%"}, {"smiles": "Cc1cccc(-n2ncc(Cl)c(Cl)c2=O)c1", "inhibition": "87.5% (active)"}, {"smiles": "CCOc1cc(N2CCOCC2)c(OCC)cc1NC(=O)COc1cccc2cccnc12", "inhibition": "80.8% (active)"}, {"smiles": "Cc1ccc(-c2nnc(-c3ccc(NC(=O)c4cccs4)cc3)o2)cc1", "inhibition": "20.9%"}, {"smiles": "COc1cc(NC(=O)c2cncc(-c3ccc(C#N)cc3)c2)cc(C(=O)Nc2cccc(C(F)(F)F)c2)c1", "inhibition": "55.5% (active)"}, {"smiles": "CCOC(=O)/C=c1\\s/c(=C\\c2ccc(C#N)cc2)c(=O)n1CC(=O)Nc1cccc(C)c1C", "inhibition": "8.85%"}, {"smiles": "CSc1nc(N(C)NC(=O)c2cccc(C)c2)c2ccccc2n1", "inhibition": "57.7% (active)"}, {"smiles": "COc1cccc(-c2sc3ccc(OC)cc3c2-c2ccc(OCCN3CCCCC3)cc2)c1", "inhibition": "49.5% (active)"}, {"smiles": "CC(C)=CCCC1(C)C=Cc2c(ccc3c2[nH]c2cc(O)c(C)cc23)O1", "note": "(stereo unspecified)", "inhibition": "20.9%"}, {"smiles": "CCOC(=O)N1CCN(C(=O)c2ccc(S(=O)(=O)c3ccc(C)cc3)c(NC(C)=O)c2)CC1", "inhibition": "8.65%"}, {"smiles": "Cc1cc2oc3ccc(NCCC4CCCN4C)cc3c(=O)c2cc1C", "note": "(stereo unspecified)", "inhibition": "1.8%"}, {"smiles": "O=C(Nc1nc2ccc([N+](=O)[O-])cc2s1)c1ccc(S(=O)(=O)N2CCCc3ccccc32)cc1", "inhibition": "88.2% (active)"}, {"smiles": "CN(C)c1ccc(-n2cccc2/C=C2/SC(=Nc3ccc(F)cc3)NC2=O)cc1", "inhibition": "12.6%"}, {"smiles": "COc1ccc(Nc2ncnc3ccc(Br)cc23)c(OC)c1", "inhibition": "74% (active)"}, {"smiles": "O=C(/C=C/c1ccc(Cl)cc1)Nc1ccc(Br)cn1", "inhibition": "13.2%"}, {"smiles": "COc1cc(C(=O)NCc2nnc(SCC(=O)Nc3nc4ccc(C)cc4s3)o2)cc(OC)c1OC", "inhibition": "-0.1%"}, {"smiles": "CCCC(O)(CCC)C(=O)NN(C(=O)CCl)c1cccc(C)c1", "inhibition": "58.3% (active)"}, {"smiles": "O=C(Nc1ccccc1Cl)/C(Cl)=C(\\Cl)S(=O)c1ccccc1", "note": "(stereo unspecified)", "inhibition": "100% (active)"}, {"smiles": "O=C(Nc1cccc(C(F)(F)F)c1)c1ccc(N2CCNCC2)c([N+](=O)[O-])c1", "inhibition": "8.6%"}, {"smiles": "NC(N)=Nc1nc(-c2ccccc2)c2cc(Cl)ccc2n1", "inhibition": "59.5% (active)"}, {"smiles": "Cc1nc(N2CCN(c3ccccn3)CC2)c2c(C)c(C(=O)Nc3ccc(F)c(Cl)c3)sc2n1", "inhibition": "34.2%"}, {"smiles": "COc1ccc(-c2ccc(Nc3ccc(S(=O)(=O)N4CCCC4)cc3)nn2)cc1OC", "inhibition": "53.5% (active)"}, {"smiles": "O=C1/C(=C\\c2ccccc2Cl)SC(=S)N1CCC(=O)N1CCCc2ccccc21", "inhibition": "60.8% (active)"}, {"smiles": "Cc1nc(/N=C(\\N)NC(=O)NC2CCCCC2)nc2ccccc12", "inhibition": "43.9% (active)"}, {"smiles": "O=C(/C(=C/c1cccc(Cl)c1)c1nc2ccccc2[nH]1)c1ccccc1", "inhibition": "43.5% (active)"}, {"smiles": "Cc1ccc(Oc2nc(-c3ccccn3)nc3ccccc23)cc1", "inhibition": "3.9%"}, {"smiles": "CCCn1nc(C(=O)Nc2ccc3nc(C)sc3c2)c2ccccc2c1=O", "inhibition": "24.9%"}, {"smiles": "COc1ccc(/C=C/C(=O)c2ccc(NS(=O)(=O)c3ccc(C)cc3)cc2)cc1O", "inhibition": "38.9%"}, {"smiles": "CCSc1nsc(NC(=O)Nc2cccc(C(C)=O)c2)n1", "inhibition": "40.8% (active)"}, {"smiles": "CC(=O)Nc1ccc(NC(=O)C2CCCN(S(=O)(=O)c3ccc(Cl)cc3)C2)cc1", "note": "(stereo unspecified)", "inhibition": "3.65%"}, {"smiles": "CC[C@]1(O)CC2CN(CCc3c([nH]c4ccccc34)[C@@](C(=O)OC)(c3cc4c(cc3OC)N(C=O)[C@H]3[C@@](O)(C(=O)OC)[C@H](OC(C)=O)[C@]5(CC)C=CCN6CC[C@]43[C@@H]65)C2)C1", "note": "(stereo partly specified)", "inhibition": "58.4% (active)"}, {"smiles": "COc1ccc(-c2nn(C)c(=O)c3ccccc23)cc1NC(=O)COc1ccccc1", "inhibition": "41.5% (active)"}, {"smiles": "O=C(Cn1nnc(-c2ccccc2)n1)N/N=C/c1ccc(-c2ccc(Cl)cc2)o1", "inhibition": "55.2% (active)"}, {"smiles": "CN(C)CC(O)COc1ccc(C(C)(C)c2ccc(OCC(O)CN(C)C)cc2)cc1", "note": "(stereo unspecified)", "inhibition": "89.7% (active)"}, {"smiles": "CS(=O)(=O)N(CC(O)Cn1c2ccccc2c2ccccc21)c1cccc2ccccc12", "note": "(stereo unspecified)", "inhibition": "15.5%"}, {"smiles": "Cc1cc(Nc2cc(N3CCN(C)CC3)nc(Sc3ccc(NC(=O)C4CC4)cc3)n2)n[nH]1", "inhibition": "82% (active)"}, {"smiles": "CC(C)Cc1nc(Nc2ccc(S(=O)(=O)N3CCCC3)cc2)c2nnn(Cc3ccccc3)c2n1", "inhibition": "36.1%"}, {"smiles": "O=C(N/N=C/c1sc(N2CCCCC2)nc1-c1cccs1)c1cccnc1", "inhibition": "25.3%"}, {"smiles": "CCOC(=O)c1cc(NC(=O)c2ccc(Cl)cc2)c(=O)oc1-c1ccccc1", "inhibition": "35.2%"}, {"smiles": "O=C(Nc1ccc2c(c1)OCCO2)C1CCCC1", "inhibition": "69.3% (active)"}, {"smiles": "COc1cccc(/C=N/Nc2cc(C)nc(-c3ccccc3O)n2)c1O", "inhibition": "93.8% (active)"}, {"smiles": "O=C(CSc1cccc2cccnc12)N/N=C/c1cccnc1", "inhibition": "45% (active)"}]}]}
